# Source: the supplement of paper PMC8728848
# The sample as a whole holds a higher share of the strongest signals than the screen did.
# Key:
# Assay in all cases: glycan array binding signal (z-score within array); higher = stronger binding
# Conditions in all cases: glycan notation: IUPAC condensed, linker removed
# [1] = molecular target: Fuc(a1-2)Gal(b1-3)GalNAc(b1-4)[Neu5Ac(a2-3)]Gal(b1-4)Glc
# How it was run: (§1)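 Arrays were curated from the Consortium for Functional Glycomics database, 3228 in total, and kept only where the protein sequence was available. Binding is expressed as a within-array Z-score. This score was averaged across arrays of the same protein sequence at different concentrations or buffers and across linkers, and negative values can be read as non-binding.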
# [2] = molecular target: Fuc(a1-2)Gal(b1-3)GlcNAc(b1-3)[Neu5Ac(a2-6)Gal(b1-4)GlcNAc(b1-6)]Gal(b1-4)Glc
# How it was run: as §1
# [3] = molecular target: Fuc(a1-2)Gal(b1-4)GlcNAc(b1-3)Gal(b1-4)GlcNAc(b1-2)Man(a1-3)[Fuc(a1-2)Gal(b1-4)GlcNAc(b1-3)Gal(b1-4)GlcNAc(b1-2)Man(a1-6)]Man(b1-4)GlcNAc(b1-4)GlcNAc
# How it was run: as §1
# [4] = molecular target: Fuc(a1-2)Gal(b1-4)[Fuc(a1-3)]GlcNAc(b1-3)Gal(b1-4)[Fuc(a1-3)]GlcNAc
# How it was run: as §1
# [5] = molecular target: Fuc(a1-2)Gal3S(b1-4)GlcNAc
# How it was run: as §1
# [6] = molecular target: Fuc(a1-2)[Gal(a1-3)]Gal(b1-4)GlcNAc(b1-3)[Fuc(a1-2)[Gal(a1-3)]Gal(b1-4)GlcNAc(b1-6)]GalNAc
# How it was run: as §1
# [7] = molecular target: Fuc(a1-2)[GalNAc(a1-3)]Gal(b1-3)GalNAc(a1-3)[Fuc(a1-2)]Gal(b1-4)GlcNAc
# How it was run: as §1
# [8] = molecular target: Fuc(a1-2)[GalNAc(a1-3)]Gal(b1-3)GlcNAc(b1-6)GalNAc
# How it was run: as §1
# [9] = molecular target: Fuc(a1-3)[Gal(b1-4)]GlcNAc(b1-6)GalNAc
# How it was run: as §1
# [10] = molecular target: Fuc(a1-3)[Gal3S(b1-4)]GlcNAc6S
# How it was run: as §1
# Fuc(a1-4)GlcNAc = molecular target: Fuc(a1-4)GlcNAc
# How it was run: as §1
# [11] = molecular target: Gal(a1-3)[Gal(a1-4)]Gal(b1-4)GlcNAc
# How it was run: as §1
# Gal(a1-4)Gal(b1-4)GlcNAc = molecular target: Gal(a1-4)Gal(b1-4)GlcNAc
# How it was run: as §1
# Gal(b1-3)GlcNAc = molecular target: Gal(b1-3)GlcNAc
# How it was run: as §1
# [12] = molecular target: Gal(b1-3)GlcNAc(a1-3)Gal(b1-4)GlcNAc
# How it was run: as §1
# [13] = molecular target: Gal(b1-3)GlcNAc(b1-2)Man(a1-3)[Gal(b1-3)GlcNAc(b1-2)Man(a1-6)]Man(b1-4)GlcNAc(b1-4)GlcNAc
# How it was run: as §1
# [14] = molecular target: Gal(b1-3)GlcNAc(b1-3)Gal(b1-4)GlcNAc(b1-3)Gal(b1-4)GlcNAc(b1-2)[Gal(b1-3)GlcNAc(b1-3)Gal(b1-4)GlcNAc(b1-3)Gal(b1-4)GlcNAc(b1-6)]Man(a1-6)[Gal(b1-3)GlcNAc(b1-3)Gal(b1-4)GlcNAc(b1-3)Gal(b1-4)GlcNAc(b1-2)Man(a1-3)]Man(b1-4)GlcNAc(b1-4)[Fuc(a1-6)]GlcNAc
# How it was run: as §1
# [15] = molecular target: Gal(b1-4)GlcNAc(b1-2)Man(a1-3)Man(b1-4)GlcNAc(b1-4)GlcNAc
# How it was run: as §1
# [16] = molecular target: Gal(b1-4)GlcNAc(b1-2)Man(a1-6)[GlcNAc(b1-2)Man(a1-3)]Man(b1-4)GlcNAc(b1-4)GlcNAc
# How it was run: as §1
# [17] = molecular target: Gal(b1-4)GlcNAc(b1-3)Gal(b1-4)GlcNAc(b1-2)Man(a1-3)[Gal(b1-4)GlcNAc(b1-3)Gal(b1-4)GlcNAc(b1-2)Man(a1-6)]Man(b1-4)GlcNAc(b1-4)[Fuc(a1-6)]GlcNAc
# How it was run: as §1
# [18] = molecular target: Gal(b1-4)GlcNAc(b1-3)Gal(b1-4)GlcNAc(b1-3)Gal(b1-4)GlcNAc(b1-2)Man(a1-3)[Gal(b1-4)GlcNAc(b1-3)Gal(b1-4)GlcNAc(b1-3)Gal(b1-4)GlcNAc(b1-2)Man(a1-6)]Man(b1-4)GlcNAc(b1-4)GlcNAc
# How it was run: as §1
# [19] = molecular target: Gal(b1-4)GlcNAc(b1-3)Gal(b1-4)GlcNAc(b1-3)Gal(b1-4)GlcNAc(b1-3)Gal(b1-4)GlcNAc(b1-2)Man(a1-3)[Gal(b1-4)GlcNAc(b1-3)Gal(b1-4)GlcNAc(b1-3)Gal(b1-4)GlcNAc(b1-3)Gal(b1-4)GlcNAc(b1-2)Man(a1-6)]Man(b1-4)GlcNAc(b1-4)GlcNAc
# How it was run: as §1
# [20] = molecular target: Gal(b1-4)GlcNAc(b1-3)Gal(b1-4)GlcNAc(b1-3)Gal(b1-4)GlcNAc(b1-3)Gal(b1-4)GlcNAc(b1-2)[Gal(b1-4)GlcNAc(b1-3)Gal(b1-4)GlcNAc(b1-3)Gal(b1-4)GlcNAc(b1-3)Gal(b1-4)GlcNAc(b1-6)]Man(a1-6)[Gal(b1-4)GlcNAc(b1-3)Gal(b1-4)GlcNAc(b1-3)Gal(b1-4)GlcNAc(b1-3)Gal(b1-4)GlcNAc(b1-2)Man(a1-3)]Man(b1-4)GlcNAc(b1-4)[Fuc(a1-6)]GlcNAc
# How it was run: as §1
# [21] = molecular target: Gal(b1-4)GlcNAc(b1-3)Gal(b1-4)GlcNAc(b1-3)Gal(b1-4)GlcNAc(b1-3)Gal(b1-4)GlcNAc(b1-3)Gal(b1-4)GlcNAc(b1-2)Man(a1-3)[Gal(b1-4)GlcNAc(b1-3)Gal(b1-4)GlcNAc(b1-3)Gal(b1-4)GlcNAc(b1-3)Gal(b1-4)GlcNAc(b1-3)Gal(b1-4)GlcNAc(b1-2)Man(a1-6)]Man(b1-4)GlcNAc(b1-4)GlcNAc
# How it was run: as §1
# [22] = molecular target: Gal(b1-4)GlcNAc(b1-3)Gal(b1-4)GlcNAc(b1-3)Gal(b1-4)GlcNAc(b1-3)Gal(b1-4)GlcNAc(b1-3)Gal(b1-4)GlcNAc(b1-2)[Gal(b1-4)GlcNAc(b1-3)Gal(b1-4)GlcNAc(b1-3)Gal(b1-4)GlcNAc(b1-3)Gal(b1-4)GlcNAc(b1-3)Gal(b1-4)GlcNAc(b1-6)]Man(a1-6)[Gal(b1-4)GlcNAc(b1-3)Gal(b1-4)GlcNAc(b1-3)Gal(b1-4)GlcNAc(b1-3)Gal(b1-4)GlcNAc(b1-3)Gal(b1-4)GlcNAc(b1-2)Man(a1-3)]Man(b1-4)GlcNAc(b1-4)[Fuc(a1-6)]GlcNAc
# How it was run: as §1
# [23] = molecular target: Gal(b1-4)GlcNAc(b1-6)GalNAc
# How it was run: as §1
# Gal3S(b1-3)GlcNAc = molecular target: Gal3S(b1-3)GlcNAc
# How it was run: as §1
# [24] = molecular target: Gal3S(b1-4)[Fuc(a1-3)]GlcNAc
# How it was run: as §1
# [25] = molecular target: GalNAc3S(b1-4)[Fuc(a1-3)]GlcNAc
# How it was run: as §1
# [26] = molecular target: GlcNAc(b1-3)Gal(b1-4)GlcNAc(b1-3)Gal(b1-4)GlcNAc(b1-3)Gal(b1-4)GlcNAc(b1-3)Gal(b1-4)GlcNAc(b1-2)Man(a1-3)[GlcNAc(b1-3)Gal(b1-4)GlcNAc(b1-3)Gal(b1-4)GlcNAc(b1-3)Gal(b1-4)GlcNAc(b1-3)Gal(b1-4)GlcNAc(b1-2)Man(a1-6)]Man(b1-4)GlcNAc(b1-4)[Fuc(a1-6)]GlcNAc
# How it was run: as §1
# [27] = molecular target: GlcNAc(b1-3)[GlcNAc(b1-6)]Gal(b1-4)GlcNAc
# How it was run: as §1
# [28] = molecular target: Man(a1-3)[Man(a1-6)]Man(b1-4)GlcNAc(b1-4)GlcNAc
# How it was run: as §1
# [29] = molecular target: Man(a1-3)[Man(a1-6)]Man(b1-4)GlcNAc(b1-4)[Fuc(a1-6)]GlcNAc
# How it was run: as §1
# Man(a1-6)Man = molecular target: Man(a1-6)Man
# How it was run: as §1
# [30] = molecular target: Neu5Ac(a2-3)Gal(b1-3)[Neu5Ac(a2-6)]GalNAc
# How it was run: as §1
# [31] = molecular target: Neu5Ac(a2-3)Gal(b1-4)GlcNAc
# How it was run: as §1
# [32] = molecular target: Neu5Ac(a2-3)Gal(b1-4)GlcNAc(b1-3)Gal(b1-4)GlcNAc(b1-3)Gal(b1-4)GlcNAc(b1-2)Man(a1-3)[Neu5Ac(a2-3)Gal(b1-4)GlcNAc(b1-3)Gal(b1-4)GlcNAc(b1-3)Gal(b1-4)GlcNAc(b1-2)Man(a1-6)]GalNAc
# How it was run: as §1
# [33] = molecular target: Neu5Ac(a2-3)Gal(b1-4)GlcNAc(b1-3)Gal(b1-4)GlcNAc(b1-6)[Gal(b1-3)]GalNAc
# How it was run: as §1
# [34] = molecular target: Neu5Ac(a2-3)Gal(b1-4)GlcNAc(b1-6)GalNAc
# How it was run: as §1
# [35] = molecular target: Neu5Ac(a2-3)GalNAc(b1-4)GlcNAc
# How it was run: as §1
# [36] = molecular target: Neu5Ac(a2-8)Neu5Ac(a2-3)Gal(b1-3)GalNAc(b1-4)[Neu5Ac(a2-3)]Gal(b1-4)Glc
# How it was run: as §1
# [37] = molecular target: Neu5Ac(a2-8)Neu5Gc(a2-3)Gal(b1-4)GlcNAc
# How it was run: as §1
# [38] = molecular target: Neu5Gc(a2-3)Gal(b1-4)GlcNAc
# How it was run: as §1
# [39] = molecular target: Neu5Gc(a2-3)Gal(b1-4)[Fuc(a1-3)]GlcNAc
# How it was run: as §1
binder,measurement,setting,value
PX14343A-bvu-539-29-539 (Bacteroides vulgatus) (protein) DSLTESSSNTFWQTPDDALMALASCYDALQSNQLYNSDQYSLGPLYMDCISDNGGHFNWSGWMEGYDMAMGIHTPSSSIIGSYWKDCYEVISRCNVLIANIDRVDMDASQKAIYQAEAKTIRALMYINLTMTYQDVPFLTAPLTIDEAECEKTDRAAIVAHVMTDLQDAAEVLPQNASSRGHITKGAALSLLGRVALYNEKWDDAIAAYKQVQGLGYSLDPSYAKLFTQSGETSPEIIFAVRYEGPGMSEGAAFNAHWNTPLEAMNGTIDLADAYYCKDGKPTTDTKIAELNGGGGLDVSKPNPAHFENRDPRLYSTLFVPGMLWNGKGGIDTSASNPYANVYGGAAASLSTVYVYKYFDPTDTSNSWDNGQDFYVVRYAEVLLSLAEAMVQKGGYVYSDVTALVNEVRQRADVNMPTVEEVEGTSLSKDELLEVIKHERRVELAFEGLRLFDLYRWKELDKAVANIENERTMYGLAYEARKFNGERDYVWPLPTAELDTNKKLVQHDLWK,glycan array binding signal (z-score),[1],-0.271
same,glycan array binding signal (z-score),[2],-0.213
same,glycan array binding signal (z-score),[3],8.08
same,glycan array binding signal (z-score),[4],-0.083
same,glycan array binding signal (z-score),[5],-0.406
same,glycan array binding signal (z-score),[6],7.49
same,glycan array binding signal (z-score),[7],0.132
same,glycan array binding signal (z-score),[8],-0.292
same,glycan array binding signal (z-score),[9],-0.298
same,glycan array binding signal (z-score),[10],-0.338
same,glycan array binding signal (z-score),Fuc(a1-4)GlcNAc,-0.448
same,glycan array binding signal (z-score),[11],6.76
same,glycan array binding signal (z-score),Gal(a1-4)Gal(b1-4)GlcNAc,-0.281
same,glycan array binding signal (z-score),Gal(b1-3)GlcNAc,-0.258
same,glycan array binding signal (z-score),[12],-0.396
same,glycan array binding signal (z-score),[13],0.765
same,glycan array binding signal (z-score),[14],4.27
same,glycan array binding signal (z-score),[15],8.02
same,glycan array binding signal (z-score),[16],-0.116
same,glycan array binding signal (z-score),[17],0.489
same,glycan array binding signal (z-score),[18],1.35
same,glycan array binding signal (z-score),[19],6.18
same,glycan array binding signal (z-score),[20],3.38
same,glycan array binding signal (z-score),[21],2.78
same,glycan array binding signal (z-score),[22],9.28
same,glycan array binding signal (z-score),[23],-0.291
same,glycan array binding signal (z-score),Gal3S(b1-3)GlcNAc,-0.038
same,glycan array binding signal (z-score),[24],-0.121
same,glycan array binding signal (z-score),[25],-0.399
same,glycan array binding signal (z-score),[26],0.355
same,glycan array binding signal (z-score),[27],-0.27
same,glycan array binding signal (z-score),[28],-0.432
same,glycan array binding signal (z-score),[29],-0.297
same,glycan array binding signal (z-score),Man(a1-6)Man,-0.184
same,glycan array binding signal (z-score),[30],0.662
same,glycan array binding signal (z-score),[31],-0.373
same,glycan array binding signal (z-score),[32],8.35
same,glycan array binding signal (z-score),[33],-0.244
same,glycan array binding signal (z-score),[34],0.089
same,glycan array binding signal (z-score),[35],-0.142
same,glycan array binding signal (z-score),[36],-0.102
same,glycan array binding signal (z-score),[37],4.74
same,glycan array binding signal (z-score),[38],-0.254
same,glycan array binding signal (z-score),[39],-0.404
